Measurements taken from PubChem BioAssay (NCATS).
Inconclusive results are not listed. Entries that show only a call come without a potency. For part of these data: Potency and affinity values are given separately. Activity calls are given as the source filed them. Unless noted, the rule behind the calls is not given here.

What was measured:
[1] = qHTS profiling of the MIPE4 collection as inhibitors of Plasmodium falciparum (3D7) proliferation (AID 743344); conditions: P. falciparum 3D7 in erythrocytes, SYBR Green DNA fluorescence, 72 h; at 28.5 µM
How it was run: (§1)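 Erythrocytes infected with P. falciparum (0.3% parasitemia, 2.5% hematocrit) incubated with compounds 72 h at 37 C, 5% CO2. Lysis with saponin/Triton buffer containing SYBR Green I, overnight at room temperature in the dark; DNA fluorescence (485/535 nm) normalised to 0.29 uM artemisinin and DMSO.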

[2] = qHTS profiling of the MIPE4 collection as inhibitors of Plasmodium falciparum (DD2) proliferation (AID 743345); conditions: P. falciparum Dd2 in erythrocytes, SYBR Green DNA, 72 h; at 28.5 µM
How it was run: as §1

[3] = qHTS profiling of the MIPE4 collection as inhibitors of Plasmodium falciparum (HB3) proliferation (AID 743347); conditions: P. falciparum HB3 in erythrocytes, SYBR Green DNA, 72 h; at 28.5 µM
How it was run: as §1

[4] = Ebola virus entry assay, green fluorescence channel
[5] = Ebola virus entry assay, blue channel fluorescence
[6] = Ebola virus entry assay, ratio channel
[7] = Ebola virus entry assay, reporter ratio channel; Channel type: primary
[8] = qHTS assay for cell viability of HEK293 cells (AID 743288; active = well fitted curve in the direction sought with a large enough effect; an effect the other way counts as inactive or inconclusive; note: nearly all actives have a fitted effect of over 50% in size; note: potency is the fitted concentration of half-maximal effect); conditions: ATP luminescence (CellTiter-Glo), 18 h; max response: stronger effect = lower value
How it was run: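 Environmental chemicals tested in qHTS format against parental HEK293 cells; 18 h treatment, 37 C; read-out ATP luminescence (CellTiter-Glo), 30 min RT development.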

[9] = qHTS assay for cell viability of the p53RE-bla HCT-116 cell line (AID 743292; active = well fitted curve in the direction sought with a large enough effect; an effect the other way counts as inactive or inconclusive; note: nearly all actives have a fitted effect of over 55% in size)
How it was run: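 ATP-based luminescence, 16 h compound exposure at 37 C, p53RE-bla HCT-116 cells at 4,000/well.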

[10] = Ebola virus entry assay, blue channel (ratio component)
[11] = qHTS assay for measurement of the activity of small molecule inhibitors on Zika virus induced Caspase-3 activity in human iPSC derived neural progenitor cells (hNPCs) (AID 1224857; active = well fitted curve in the direction sought with a large enough effect; an effect the other way counts as inactive or inconclusive; note: nearly all actives have a fitted effect of over 65% in size)
How it was run: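 Pretreat hNPCs with compound 1 h; infect ZIKV 2 FFU/cell; 6 h 37 C, 5% CO2; Caspase-Glo 3/7, 30 min RT; luminescence; normalize to no-virus and virus-only wells.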

[12] = Ebola virus entry assay, green channel fluorescence
[13] = qHTS profiling for inhibitors of Plasmodium falciparum (3D7) proliferation (AID 743322);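 note: infected erythrocytes exposed to compound for 72 h before lysis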; conditions: P. falciparum 3D7 proliferation; at 28.7 µM (top of the series)
How it was run: as §1

[14] = qHTS profiling for inhibitors of Plasmodium falciparum (DD2) proliferation (AID 743323); conditions: lower = more inhibition; at 28.7 µM (top of the series)
How it was run: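 Parasite DNA quantified by SYBR Green fluorescence (ex 485, em 535 nm) after saponin/Triton lysis and overnight dark incubation. Cultures: 0.3% parasitemia, 2.5% hematocrit, 72 h, 37 C; data scaled between DMSO and 0.29 uM artemisinin.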

[15] = qHTS profiling for inhibitors of Plasmodium falciparum (HB3) proliferation (AID 743324; active = well fitted curve in the direction sought with a large enough effect; an effect the other way counts as inactive or inconclusive); conditions: Plasmodium falciparum HB3 blood-stage proliferation; at 28.7 µM (top of the series)
How it was run: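 P. falciparum HB3 grown in erythrocytes (0.3% parasitemia, 2.5% hematocrit final) with compound for 72 h at 37 C, 5% CO2. Parasite DNA detected by SYBR Green after saponin/triton lysis overnight; normalized to 0.29 uM artemisinin and DMSO.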

[16] = qHTS profiling of the MIPE4 collection as inhibitors of Plasmodium falciparum (DD2) proliferation (Rep 2) (AID 743346); conditions: P. falciparum Dd2 in erythrocytes, SYBR Green DNA, 72 h; at 28.5 µM
How it was run: as §1

[17] = Immunotoxin (HA22) sensitization/mitigation study. Vehicle arm (PBS) (AID 1159510)
[18] = Immunotoxin (SS1P) sensitization/mitigation study. Vehicle arm (DMEM) (AID 1159513)
[19] = High-throughput drug toxicity screening in the BPDCN cell line Gen2.2 (AID 1224824); conditions: Gen2.2 BPDCN cells; at 45.8 µM (top of the series);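 note: cells exposed to compounds for 48 h before reading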
How it was run: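 CellTiter-Glo luminescence after 48 h compound exposure of Gen2.2 cells; percent activity set with DMSO as 100% and bortezomib (9.2 uM final) as 0%. Cells seeded at 500 per well, RPMI + 10% FBS, 37 °C.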

[20] = High-throughput drug toxicity screening in the BPDCN cell line Cal-1 (AID 1224825); conditions: Cal-1 BPDCN cell viability, qHTS; at 45.8 µM (top of the series)
How it was run: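 Cal-1 cells, 500 per well in phenol-red-free RPMI with 10% FBS, exposed to compounds for 48 hours at 37C, 5% CO2. Viability read by CellTiter-Glo luminescence; percent activity normalized to DMSO (100%) and 9.2 uM bortezomib final (0%).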

## Cc1cc(C(C)(C)C)cc(C)c1CC1=NCCN1
[1]
  parasite growth, % of DMSO control: 58.8%
[2]
  parasite growth remaining, % of DMSO control (lower = more inhibition): 38.8%
[3]
  growth, % of control: 84.3%
[4]
  efficacy: 93.8% (inactive)
[5]
  AC50: 14.1 µM (active)
[6]
  AC50: 12.6 µM (active)
[7]
  AC50: 12.6 µM (active)

## COP(=O)(OC)C(O)C(Cl)(Cl)Cl (centres undefined)
[8]
  max response: -19.1% (inactive)
[9]
  outcome: inactive
[4]
  efficacy: -51.3% (inactive)
[5]
  outcome: inactive
[7]
  outcome: inactive
[10]
  outcome: inactive
[11]
  Potency: inactive

## C[C@@H]1CN(C2CCC(C#N)(c3ccc(F)cc3)CC2)CC[C@]1(C(=O)O)c1ccccc1 (some centres undefined)
[4]
  efficacy: 31.9% (inactive)
[5]
  outcome: inactive
[12]
  outcome: inactive
[7]
  outcome: inactive
[10]
  outcome: inactive
[11]
  Potency: inactive

## C[N+]1(C)[C@@H]2CC[C@H]1CC(OC(=O)C(CO)c1ccccc1)C2 (some centres undefined)
[4]
  efficacy: 19.1% (inactive)
[5]
  outcome: inactive
[12]
  outcome: inactive
[7]
  outcome: inactive
[10]
  outcome: inactive
[11]
  Potency: inactive

## CC[n+]1c(-c2ccccc2)c2cc(N)ccc2c2ccc(N)cc21
[9]
  outcome: inactive
[4]
  efficacy: 67.8% (inactive)
[5]
  AC50: 28.2 µM (active)
[6]
  AC50: 14.1 µM (active)
[7]
  AC50: 14.1 µM (active)

## O=C(O)c1nn(Cc2ccc(Cl)cc2Cl)c2ccccc12
[13]
  remaining parasite growth % (stronger effect = lower value): 86.6%
[14]
  activity, percent of control: 60.1%
[15]
  remaining proliferation (% of control), lower = more inhibition: 104%
[1]
  parasite growth, % of DMSO control: 75.4%
[2]
  parasite growth remaining, % of DMSO control (lower = more inhibition): 99.8%
[16]
  parasite growth, % of control (lower = inhibition): 101%
[3]
  growth, % of control: 81.1%
[4]
  efficacy: 44.2% (inactive)
[5]
  outcome: inactive
[12]
  outcome: inactive
[7]
  outcome: inactive
[10]
  outcome: inactive
[17]
  Potency: inactive
[18]
  outcome: inactive
[19]
  cell viability, % of control (lower = more cytotoxic): 98.4%
[20]
  viability (% of control): 95.1%
[11]
  Potency: inactive

## Cc1[nH]c(=O)c(C#N)cc1-c1ccc2nccn2c1
[4]
  efficacy: -27% (inactive)
[5]
  outcome: inactive
[12]
  outcome: inactive
[7]
  outcome: inactive
[10]
  outcome: inactive
[17]
  Potency: inactive
[18]
  outcome: inactive

## CCC(=O)O[C@H]1CC[C@H]2[C@@H]3CCC4=CC(=O)CC[C@]4(C)[C@H]3CC[C@]12C
[8]
  max response: -26.1% (inactive)
[9]
  outcome: inactive
[4]
  efficacy: -42.2% (inactive)
[5]
  outcome: inactive
[12]
  outcome: inactive
[7]
  outcome: inactive
[11]
  Potency: inactive

## C[N+]1(CCC(C(N)=O)(c2ccccc2)c2ccccc2)CCCCC1
[4]
  efficacy: 21.3% (inactive)
[5]
  outcome: inactive
[12]
  outcome: inactive
[7]
  outcome: inactive
[10]
  outcome: inactive
[11]
  Potency: inactive

## CC(C)(O)C(Cl)(Cl)Cl
[4]
  efficacy: -12.3% (inactive)
[5]
  outcome: inactive
[12]
  outcome: inactive
[7]
  outcome: inactive
[10]
  outcome: inactive
[11]
  Potency: inactive

## CC(C)C(Br)C(=O)NC(N)=O (centres undefined)
[4]
  efficacy: -26.9% (inactive)
[5]
  outcome: inactive
[12]
  outcome: inactive
[7]
  outcome: inactive
[10]
  outcome: inactive
[11]
  Potency: inactive

## CN(C)[C@@H](CCOc1cccc2ccccc12)c1ccccc1
[16]
  parasite growth, % of control (lower = inhibition): 31.8%
[4]
  efficacy: -116% (inactive)
[5]
  AC50: 7.08 µM (active)
[6]
  AC50: 3.16 µM (active)
[7]
  AC50: 3.16 µM (active)

## COC(=O)C1=CCCN(C)C1
[1]
  parasite growth, % of DMSO control: 75.8%
[2]
  parasite growth remaining, % of DMSO control (lower = more inhibition): 98.7%
[16]
  parasite growth, % of control (lower = inhibition): 47.2%
[3]
  growth, % of control: 93%
[4]
  efficacy: 26.3% (inactive)
[5]
  outcome: inactive
[12]
  outcome: inactive
[7]
  outcome: inactive
[10]
  outcome: inactive
[19]
  cell viability, % of control (lower = more cytotoxic): 166%
[20]
  viability (% of control): 129%
[11]
  Potency: inactive

## ClC1=C(Cl)C2(Cl)C(CBr)CC1(Cl)C2(Cl)Cl (centres undefined)
[4]
  efficacy: -23.9% (inactive)
[5]
  outcome: inactive
[7]
  outcome: inactive
[10]
  outcome: inactive
[11]
  Potency: inactive

## CC(C)NCC(O)c1ccc(N)c(C#N)c1 (centres undefined)
[4]
  efficacy: -19.3% (inactive)
[5]
  outcome: inactive
[12]
  outcome: inactive
[7]
  outcome: inactive
[10]
  outcome: inactive
[11]
  Potency: inactive

## CCOC(=O)NC(O)C(Cl)(Cl)Cl (centres undefined)
[4]
  efficacy: 20.9% (inactive)
[5]
  outcome: inactive
[12]
  outcome: inactive
[7]
  outcome: inactive
[10]
  outcome: inactive
[11]
  Potency: inactive

## C[C@@H]1C[C@@H]([C@H](O)CC2CC(=O)NC(=O)C2)C(=O)[C@@H](C)C1
[8]
  Potency: 0.126 µM (active)
[9]
  outcome: inactive
[13]
  remaining parasite growth % (stronger effect = lower value): -0.0842%
[14]
  activity, percent of control: 0.342%
[1]
  parasite growth, % of DMSO control: 5.16%
[2]
  parasite growth remaining, % of DMSO control (lower = more inhibition): 6.36%
[16]
  parasite growth, % of control (lower = inhibition): 6.94%
[3]
  growth, % of control: 5.04%
[4]
  efficacy: -17.6% (inactive)
[5]
  outcome: inactive
[7]
  outcome: inactive
[10]
  outcome: inactive
[19]
  cell viability, % of control (lower = more cytotoxic): 19.5%
[20]
  viability (% of control): 10.9%
[11]
  Potency: inactive
